The test system of test [1] is Human papillomavirus type 1a protein E7 (residues 44-93). As to the kind of experiment: HPV1a E7 fragment binders on microarrays, primary screen, biochemical, small-molecule microarray, residues 44-93, 635 nm fluorescence (AID 1108).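 Also: E7 fragment applied at 1 µg/mL in TBST for 1 h at 4 C; score combines spot fluorescence with its signal to noise ratio.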 As to conditions: small-molecule microarray binding, fluorescence 635 nm; higher = more signal.
Test [2] is described as follows: modulators of HCV replicon luciferase signal, primary screen, HCV replication inhibitor project, Huh7 cells, luciferase reporter (AID 1109).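 Also: huh7 hepatoma cells harbouring a luciferase neomycin HCV replicon reporter; luciferase luminescence as measure of HCV replicon replication; test concentration not given here.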 The conditions noted are these: 48 h, higher = more signal. (In general: A replicon is a self-replicating genome or part of one, used to study replication in cells.)
The target in test [3] is Left-right determination factor 2 (Homo sapiens) (UniProt O00292). As to the kind of experiment: LEFTY2 binders on small-molecule microarrays, primary screen, biochemical, small-molecule microarray, 635 nm fluorescence scan (AID 1110). As to conditions: LEFTY2 binding, higher = more signal.
Test [4] deals with Calmodulin-1 (Homo sapiens) (UniProt P0DP23). As to the kind of experiment: CALM1 binders on microarrays, EGTA buffer, profiling panel, biochemical, small-molecule microarray, Cy5-labelled CALM1 (AID 1111).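 Also: labelled calmodulin applied in Tris saline Tween buffer holding calcium plus EGTA and DTT.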 The conditions noted are these: Cy5-CALM1 binding fluorescence, higher = more signal.
For test [5] the target is unchanged. As to the kind of experiment: calcium-bound CALM1 binders on microarrays, profiling panel, artefact control for SMM control-protein annotation, biochemical, small-molecule microarray, Cy5-labelled CALM1, plus calcium (AID 1112).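 Also: score merges spot fluorescence with signal to noise from triplicate slides.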 The conditions noted are these: Cy5-CALM1 binding fluorescence, higher = more signal.
Test [6] can be described thus: small-molecule microarray binders of probe aWnt5a, primary screen, biochemical, biotinylated probe, 635/667 nm fluorescence (AID 1113).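 Also: score merges 667 nm fluorescence intensity with signal-to-noise per printed feature.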 The conditions noted are these: higher = more signal.
Test [7] in a line: small-molecule microarray binders of probe aShh, primary screen, biochemical, biotinylated probe, 635/667 nm fluorescence (AID 1114).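 Also: probe is biotin-labelled aShh protein from a stem cell growth factor screen; measures binding of labelled protein to compounds printed on the slide; score merges feature fluorescence at 667 nm with signal-to-noise.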 As to conditions: higher = more signal.
A short description of test [8]: small-molecule microarray binders of probe aNog, primary screen, biochemical, biotinylated probe, 635/667 nm fluorescence (AID 1115).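 Also: probe is biotinylated aNog protein used at 0.15 µg/mL for 1 h at 4 C; z-score combines 667 nm fluorescence of each spot with its signal to noise.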 The conditions noted are these: higher = more signal.
The target in test [9] is Torsin-1A-interacting protein 1 (Homo sapiens) (UniProt Q5JTV8). As to the kind of experiment: LAP1 binders from COS7 cell lysate, primary screen, small-molecule microarray, 635/667 nm fluorescence (AID 1116). As to conditions: COS7-hLAP1 lysate binding, 635 nm fluorescence, higher = more signal.
Test [10] deals with Alpha-bungarotoxin (Bungarus multicinctus) (UniProt P60615). As to the kind of experiment: alpha-bungarotoxin binders on microarray, profiling panel, artefact control for SMM control protein annotation, biochemical, small-molecule microarray, Alexa647 label, 635/667 nm fluorescence (AID 1117). The conditions noted are these: alpha-BTX-A647 binding fluorescence, higher = more signal.

In the next test the target is Albumin (Bos taurus) (UniProt P02769). As to the kind of experiment: bovine serum albumin binders on microarray, profiling panel, artefact control for SMM control protein annotation, biochemical, small-molecule microarray, Alexa647 label, 635/667 nm fluorescence (AID 1118).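 Also: score merges 667 nm emission intensity and signal-to-noise per printed compound spot.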 The conditions noted are these: BSA-A647 binding, fluorescence 635 nm, higher = more signal.
A short description of test [11]: small-molecule microarray binders of probe aXIP, primary screen, biochemical, NeuroSMM set, 635/667 nm fluorescence (AID 1119).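 Also: probe is the protein aXip251-270 applied at 1 µg/mL to compound-printed slides; binding of probe to printed compounds measured as 667 nm fluorescence plus signal to noise.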 The conditions noted are these: higher = more signal, called active from +8 up or from −8 down.
The nature of test [12]: small-molecule binders of probe aNOTCH3, primary screen, biochemical, small-molecule microarray, 635/667 nm fluorescence (AID 1120).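 Also: probe is a biotin-tagged antibody raised against NOTCH3 rather than NOTCH3 protein; score merges spot fluorescence near 667 nm with spot signal to noise.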 The conditions noted are these: higher = more signal.
Test [13] can be described thus: small-molecule binders of probe aNOTCH2, primary screen, biochemical, small-molecule microarray, 635/667 nm fluorescence (AID 1121).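 Also: score merges feature fluorescence read at 667 nm with its signal to noise.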 As to conditions: higher = more signal.
For test [14], the target named is Carbonic anhydrase 2 (Homo sapiens) (UniProt P00918). As to the kind of experiment: CAII small-molecule binders, profiling panel, biochemical, small-molecule microarray, Alexa647-labelled CAII (AID 1122). The conditions noted are these: CAII-A647 binding fluorescence, higher = more signal.
Test [15] is described as follows: COS7 lysate on small-molecule microarray, probe aHis, 635 nm (AID 1123).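 Also: z-score combines 667nm fluorescence intensity with signal-to-noise per printed compound spot.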 The conditions noted are these: COS7 cell lysate, fluorescence, higher = more signal.
A short description of test [16]: compound binding in COS7 lysate, probe aLAP1, primary screen, cell lysate, small-molecule microarray (AID 1124).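 Also: lysate comes from COS7 cells expressing LAP1 and is applied at 0.3 µg/mL; score merges spot fluorescence near 667 nm with signal-to-noise over triplicate slides.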 As to conditions: probe aLAP1, fluorescence, higher = more signal.
A further test has as its system Sam68 (KHDRBS1). As to the kind of experiment: Sam68 small-molecule binders, primary screen, biochemical, small-molecule microarray, 635 nm fluorescence (AID 1125).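 Also: score merges 667 nm channel intensity with signal to noise over triplicate slides.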 As to conditions: small-molecule microarray binding, higher = more signal.
The test system of test [17] is Chordin-like protein 2 (CHRDL2). As to the kind of experiment: CHRDL2 small-molecule binders, primary screen, biochemical, small-molecule microarray, 635 nm fluorescence (AID 1126).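 Also: printed compound slides probed with Chrdl2 protein at 4 µg/mL for 1 h at 4 C; score merges 667 nm emission intensity with signal to noise over three replicate slides.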 The conditions noted are these: small-molecule microarray binding, fluorescence 635 nm; higher = more signal.
The target in test [18] is Concanavalin-A (Canavalia ensiformis) (UniProt P02866). As to the kind of experiment: ConA small-molecule binders, primary screen, artefact control for SMM control protein annotation, biochemical, small-molecule microarray, Alexa647 label, 635 nm (AID 1127).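 Also: z combines 667 nm emission intensity with signal-to-noise across three replicate slides.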 The conditions noted are these: ConA-A647 binding fluorescence, higher = more signal.

Each structure is given as a SMILES string. Calls of active or inactive are those of the source.

Sequence of Alpha-bungarotoxin (Bungarus multicinctus) (P60615 whole entry, looked up): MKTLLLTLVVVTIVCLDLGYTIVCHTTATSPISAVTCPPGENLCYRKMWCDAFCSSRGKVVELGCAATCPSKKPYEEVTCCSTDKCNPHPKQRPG
Sequence of Concanavalin-A (Canavalia ensiformis) (P02866 whole entry, looked up): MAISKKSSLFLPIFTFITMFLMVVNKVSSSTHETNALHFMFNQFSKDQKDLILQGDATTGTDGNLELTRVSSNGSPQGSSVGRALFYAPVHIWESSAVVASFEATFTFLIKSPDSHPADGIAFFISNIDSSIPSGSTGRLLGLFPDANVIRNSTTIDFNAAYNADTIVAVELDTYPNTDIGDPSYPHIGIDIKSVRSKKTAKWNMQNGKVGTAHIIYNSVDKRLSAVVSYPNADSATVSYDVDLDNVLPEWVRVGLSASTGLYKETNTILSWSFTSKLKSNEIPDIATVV
Sequence of Left-right determination factor 2 (Homo sapiens) (O00292 whole entry, looked up): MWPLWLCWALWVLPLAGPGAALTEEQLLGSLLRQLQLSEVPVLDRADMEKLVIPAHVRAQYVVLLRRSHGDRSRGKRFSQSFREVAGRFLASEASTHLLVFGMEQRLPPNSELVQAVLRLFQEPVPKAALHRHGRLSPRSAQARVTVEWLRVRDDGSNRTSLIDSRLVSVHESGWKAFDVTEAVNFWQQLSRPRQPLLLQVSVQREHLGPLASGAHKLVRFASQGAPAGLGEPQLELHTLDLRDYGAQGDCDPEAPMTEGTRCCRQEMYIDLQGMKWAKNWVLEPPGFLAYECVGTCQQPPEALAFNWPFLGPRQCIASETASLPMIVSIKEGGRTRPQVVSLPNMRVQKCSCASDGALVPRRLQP
Sequence of Albumin (Bos taurus) (P02769 whole entry, looked up): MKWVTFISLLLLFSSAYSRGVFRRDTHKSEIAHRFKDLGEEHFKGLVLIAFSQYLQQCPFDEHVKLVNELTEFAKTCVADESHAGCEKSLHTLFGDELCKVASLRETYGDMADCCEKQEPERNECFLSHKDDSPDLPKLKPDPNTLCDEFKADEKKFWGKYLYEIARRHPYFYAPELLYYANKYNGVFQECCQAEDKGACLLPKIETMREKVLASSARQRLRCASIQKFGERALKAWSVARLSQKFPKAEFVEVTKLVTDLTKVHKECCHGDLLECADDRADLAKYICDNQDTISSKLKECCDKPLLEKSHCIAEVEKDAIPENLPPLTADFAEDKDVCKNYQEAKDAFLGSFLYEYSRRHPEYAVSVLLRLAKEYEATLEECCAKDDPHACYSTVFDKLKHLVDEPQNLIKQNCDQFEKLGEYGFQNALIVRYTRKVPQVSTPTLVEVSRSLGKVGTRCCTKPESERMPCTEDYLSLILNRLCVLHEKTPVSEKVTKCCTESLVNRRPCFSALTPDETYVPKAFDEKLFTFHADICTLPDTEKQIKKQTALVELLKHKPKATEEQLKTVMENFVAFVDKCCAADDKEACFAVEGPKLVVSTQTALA
Sequence of Torsin-1A-interacting protein 1 (Homo sapiens) (Q5JTV8 whole entry, looked up): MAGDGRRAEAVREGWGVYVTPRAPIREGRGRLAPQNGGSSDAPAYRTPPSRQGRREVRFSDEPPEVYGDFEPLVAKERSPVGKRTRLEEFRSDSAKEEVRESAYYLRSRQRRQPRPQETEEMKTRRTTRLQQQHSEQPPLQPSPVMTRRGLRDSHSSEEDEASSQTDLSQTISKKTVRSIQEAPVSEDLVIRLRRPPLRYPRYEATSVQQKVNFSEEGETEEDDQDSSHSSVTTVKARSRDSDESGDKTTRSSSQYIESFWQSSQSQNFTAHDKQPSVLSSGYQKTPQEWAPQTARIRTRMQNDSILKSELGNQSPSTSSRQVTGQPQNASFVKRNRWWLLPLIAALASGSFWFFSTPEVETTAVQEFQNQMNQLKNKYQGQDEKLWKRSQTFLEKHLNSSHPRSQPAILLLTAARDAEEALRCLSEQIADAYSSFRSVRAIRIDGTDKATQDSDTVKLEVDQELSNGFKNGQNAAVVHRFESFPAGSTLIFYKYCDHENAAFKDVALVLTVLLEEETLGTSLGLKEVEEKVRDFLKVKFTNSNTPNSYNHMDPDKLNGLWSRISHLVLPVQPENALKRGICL

Regarding `COCCOC(=O)N1C(=O)[C@@]2(c3cc(C#CC4(O)CCCCCC4)ccc31)[C@H](C(=O)Nc1nc3ccccc3s1)[C@H]1C(=O)O[C@H](c3ccccc3)[C@H](c3ccccc3)N1[C@@H]2c1ccc(OCCO)cc1`, the composite z-score in test [1] is 1.31; in test [3], 0.726; in test [4], 0.693; in test [5], -0.271; in test [6] it was -0.169; in test [7] it was 0.138. For the same molecule, the composite z-score in test [8] was 0.0824; in test [9], -0.105; in test [10], 1.21; with Albumin (Bos taurus), 0.345; in test [12], 0.246; in [13], -0.0009. Besides, the composite z-score in test [14] is 0.503; in [15] it was 0.541; in test [16], 0.324; with Sam68 (KHDRBS1) it was 1.3; in [17], 0.637; in test [18], 1.1. In test [2], this molecule displayed a z-score of -2.33. Further, the composite Z-score in test [11] is -0.245 (inactive).

As for `COc1ccc(-c2cc3c(c(Cc4ccccc4)n2)[Si](C(C)C)(C(C)C)OC3)cn1`, the composite z-score in [1] is -0.864; in test [3], -0.0979; in [4], -0.646; in test [5], 0.0817; in [6], -0.13; in test [7] it was -0.0849. For the same molecule, the composite z-score in test [8] is -0.0855; in test [9] it was -0.0516; in [10], -0.26; in the test with Albumin (Bos taurus), -0.832; in test [12], 0.0596; in test [13] it was -0.155. Besides, the composite z-score in [14] is -0.272; in test [15], -0.0385; in test [16], -0.124; in the test on Sam68 (KHDRBS1), -0.0817; in test [17] it was 0.21; in test [18], -0.739. Further, the z-score in test [2] is -0.421. Also, in test [11], the composite Z-score is 0.168 (inactive).

Consider `COC(=O)[C@@]1(Cc2ccccc2)[C@H]2c3cc(C(=O)N(C)C)n(CCc4c[nH]c5ccc(O)cc45)c3C[C@H]2CN1C(=O)c1ccccc1`, for which the composite z-score was 1.32 in test [1]; -0.119 in test [3]; 1.2 in [4]; 0.0493 in test [5]; 0.0031 in test [6]; -0.0146 in [7]. The composite z-score in test [8] came to 0.843; in test [9], 1.48; in test [10], 0.194; in the test with Albumin (Bos taurus), 1.01; in test [12], 0.238; in test [13] it was 0.153. Besides, the composite z-score in [14] was 0.858; in [15] it was 2.15; in test [16], 1.29; with Sam68 (KHDRBS1) it was 0.878; in test [17], -0.676; in [18], 0.0221. In [2], this molecule came in with a z-score of -2.07. Also, the composite Z-score in test [11] was 0.492 (inactive).

`COC(=O)[C@@]1(CCC(=O)OC(C)(C)C)N=C(c2ccc(OCCCO)cc2)O[C@H]1c1ccccc1`: the composite z-score in test [1] is 0.255; in test [3], -0.211; in test [4], 0.0108; in test [5], -0.181; in test [6], -0.0161; in test [7], 0.351. Besides, the composite z-score in test [8] is 0.711; in [9] it was 0.692; in test [10] it was 0.629; in the test with Albumin (Bos taurus), -0.735; in test [12] it was -0.0716; in test [13], 0.0464. The composite z-score in test [14] was 0.687; in test [15] it was 2.16; in test [16], 0.637; with Sam68 (KHDRBS1), -0.297; in test [17], 0.0741; in test [18], 0.57. Also, in test [2], the z-score is -1.79. In addition, the composite Z-score in test [11] is 0.21 (inactive).

Take `CC(C)OC(=O)C=C1C[C@@H](c2cccc(Cl)c2)O[C@@H](c2cccc(Cl)c2)O1`: the composite z-score in [1] was 0.597; in test [3], -0.869; in [4], 1.39; in test [5], 1.05; in test [6], -0.0735; in [7], -0.0035. The composite z-score is -0.43 in test [8]; 1.58 in test [9]; 0.381 in test [10]; 0.466 with Albumin (Bos taurus); -0.137 in test [12]; 0.0234 in [13]. In addition, the composite z-score in [14] was 0.299; in [15] it was 1.68; in test [16] it was 0.484; in the test with Sam68 (KHDRBS1), -0.296; in test [17], -0.579; in test [18], 0.99. This molecule also registered a z-score in test [2] of -0.825. The composite Z-score in [11] is 0.806 (inactive).

For the molecule `COCCCNC(=O)[C@@H]1c2ccccc2C(=O)N(Cc2ccccc2OC)[C@H]1c1ccc(CO)cc1`, the composite z-score was 0.889 in test [1]; -0.0144 in test [3]; 0.349 in [4]; 0.392 in [5]; 0.0279 in test [6]; -0.0035 in test [7]. Also, the composite z-score in test [8] was -0.136; in [9] it was 1.62; in test [10] it was 0.117; with Albumin (Bos taurus) it was 0.459; in test [12], -0.0932; in test [13] it was -0.155. The composite z-score in test [14] was 0.711; in test [15], 1.36; in [16], -0.355; in the test with Sam68 (KHDRBS1) it was -0.268; in test [17] it was 0.447; in [18] it was 0.948. The molecule further returned a z-score in test [2] of -1.96. Besides, in test [11], the composite Z-score was 0.414 (inactive).

The values above are taken from PubChem BioAssay.
